“And” between values parts separate entries of the source, which are not always exact repeats. Equal values may be shown once. Records with an inconclusive call do not appear. Entries that show only a call come without a potency. More than one record can exist for a structure, and the calls need not agree. The source made the active and inactive calls. The call rests on the fitted dose curve; in most records, active means well fitted curve in the direction sought with a large enough effect in the repeat runs; inconclusive means weak or mixed curves; inactive means no such curve, though single readings can be large; an effect the other way counts as inactive or inconclusive.
Legend:
[1] = qHTS assay to identify small molecule antagonists of the glucocorticoid receptor (GR) signaling pathway - cell viability counter screen (AID 720693); further: nearly all actives have a fitted effect of over 55% in size
[2] = qHTS assay for identifying genotoxic compounds that show differential cytotoxicity against isogenic chicken DT40 cell lines with known DNA damage response pathways - wild type cell line (AID 743012); further: nearly all actives have a fitted effect of over 60% in size
Method in brief: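 Endpoint: CellTiter-Glo luminescence, 30 min RT. Cells: wild type DT40, 300/well. Exposure: compounds in DMSO, 40 h, 37 C/5% CO2, after ~0.5 h pre-incubation.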

[3] = qHTS assay for identifying genotoxic compounds that show differential cytotoxicity against isogenic chicken DT40 cell lines with known DNA damage response pathways - Rev3 mutant cell line (AID 743014); further: nearly all actives have a fitted effect of over 55% in size
[4] = qHTS assay for identifying genotoxic compounds that show differential cytotoxicity against isogenic chicken DT40 cell lines with known DNA damage response pathways - Rad54/Ku70 mutant cell line (AID 743015); further: nearly all actives have a fitted effect of over 60% in size
[5] = qHTS assay to identify small molecule antagonists of the androgen receptor (AR) signaling pathway - cell viability counter screen (AID 743033; further: nearly all actives have a fitted effect of over 45% in size)
[6] = qHTS assay to identify small molecule antagonists of the androgen receptor (AR) signaling pathway using the MDA cell line - cell viability counter screen (AID 743041; further: nearly all actives have a fitted effect of over 45% in size)
Method in brief: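 Compound exposure lasted 16 h at 37C in MDA-kb2 AR-luc cells stimulated with R1881. Protease-based CellTiter-Fluor reagent was applied for the final 30 min and fluorescence measured.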
Potency means the concentration at half of the fitted maximal effect.

Row | SMILES | Potency [1] | Potency [2] | Potency [3] | Potency [4] | Potency [5] | Potency [6] | viability change, negative = cytotoxic [1] | activity change, negative = cytotoxicity [2] | activity, negative = cytotoxicity [3] | activity change, negative = cytotoxicity [4] | activity change, negative = cytotoxicity [5] | viability change, negative = cytotoxic [6]
1 | Cc1cc(-n2nc3ccc(Cl)cc3n2)c(O)c(C(C)(C)C)c1 | inactive | inactive | inactive | inactive | inactive | inactive | – | – | – | – | – | –
2 | CC(=O)Oc1cc2c(s1)CCN(C(C(=O)C1CC1)c1ccccc1F)C2 (configuration not stated) | inactive | inactive | inactive | inactive | inactive | inactive | – | – | – | – | – | –
3 | O[C@@H]([C@H](O)[C@H](O)CBr)[C@H](O)CBr | inactive | inactive | inactive | inactive | inactive | inactive | – | – | – | – | – | –
4 | OC[C@@H](O)[C@@H](O)CO | inactive | inactive | inactive | inactive | inactive | inactive | – | – | – | – | – | –
5 | C=C(CC)C(=O)c1ccc(OCC(=O)O)c(Cl)c1Cl | inactive | 18.8 µM (active) and 43 µM (active) | 26.6 µM (active) and 48.2 µM (active) | 29.8 µM (active) and 48.2 µM (active) | inactive | 54.1 µM (active) | – | – | – | – | – | –
6 | c1cnccn1 | inactive | inactive | inactive | inactive | inactive | inactive | – | – | – | – | – | –
7 | CC(=O)CC(=O)Nc1ccc(S(=O)(=O)O)cc1 | inactive | inactive | inactive | inactive | inactive | inactive | – | – | – | – | – | –
8 | C#C[C@]1(OC(C)=O)CC[C@H]2[C@@H]3CCC4=C[C@@H](OC(C)=O)CC[C@@H]4[C@H]3CC[C@@]21C | inactive | 3.76 µM (active) and 6.68 µM (active) | 10.6 µM (active) and 16.8 µM (active) | 10.6 µM (active) and 11.9 µM (active) | inactive | inactive | – | – | – | – | – | –
9 | CC(C)CCOC(=O)/C=C/c1ccccc1 | inactive | inactive | inactive | inactive | inactive | inactive | – | – | – | – | – | –
10 | CC(CCc1ccccc1)NCC(O)c1ccc(O)c(C(N)=O)c1 (configuration not stated) | inactive | inactive | inactive | inactive | inactive | inactive | – | – | – | – | – | –
11 | COC(C)=O | inactive | inactive | inactive | inactive | inactive | inactive | – | – | – | – | – | –
12 | CCC(=O)OC(=O)CC | inactive | inactive | inactive | inactive | inactive | inactive | – | – | – | – | – | –
13 | O=[N+]([O-])c1ccc(F)c(Cl)c1 | inactive | inactive | inactive | inactive | inactive | inactive | – | – | – | – | – | –
14 | O=C1C(c2[nH]c3ccc(S(=O)(=O)O)cc3c2O)=Nc2ccc(S(=O)(=O)O)cc21 | inactive | inactive | inactive | inactive and 30.6 µM (active) | inactive | inactive | – | – | – | – | – | –
15 | CCCCNS(=O)(=O)c1ccc(C)cc1 | inactive | inactive | inactive | inactive | inactive | inactive | – | – | – | – | – | –
16 | COc1ccc(NC(=O)CC(C)=O)cc1 | inactive | inactive | inactive | inactive | inactive | inactive | – | – | – | – | – | –
17 | CC(C(=O)O)c1ccc2c(c1)[nH]c1ccc(Cl)cc12 (configuration not stated) | inactive | inactive | inactive | inactive | inactive | inactive | – | – | – | – | – | –
18 | O=S(=O)(O)c1ccccc1/C=C/c1ccc(-c2ccc(/C=C/c3ccccc3S(=O)(=O)O)cc2)cc1 | inactive | inactive | inactive | inactive | inactive | inactive | – | – | – | – | – | –
19 | CCCCCc1ccc(Cl)cc1 | inactive | inactive | inactive | inactive | inactive | inactive | – | – | – | – | – | –
20 | O=C(O)O | – | – | – | – | – | – | 4.34% [at 7.04 µM] (inactive) | -8.76% [at 8.52 µM] (inactive) | -2.82% [at 8.53 µM] (inactive) | -2.06% [at 8.55 µM] (inactive) | -8.19% [at 7.04 µM] (inactive) | -5.91% [at 8.47 µM] (inactive)
21 | CCCCCCCCCCCCCCCC[N+](C)(C)CC | 13.4 µM (active) and 17.4 µM (active) | 376 nM (active) and 866 nM (active) | 422 nM (active) and 866 nM (active) | 473 nM (active) and 866 nM (active) | 9.52 µM (active) and 21.9 µM (active) | 18.8 µM (active) and 43.4 µM (active) | – | – | – | – | – | –
22 | O=C(O)c1cccc(C(F)(F)F)c1 | inactive | inactive | inactive | inactive | inactive | inactive | – | – | – | – | – | –
23 | CCCC1CCC(=O)CC1 | inactive | inactive | inactive | inactive | inactive | inactive | – | – | – | – | – | –
24 | COC(=O)c1ccccc1C | inactive | inactive | inactive | inactive | inactive | inactive | – | – | – | – | – | –
25 | CCC(C)n1ncn(-c2ccc(N3CCN(c4ccc(OC[C@H]5CO[C@](Cn6cncn6)(c6ccc(Cl)cc6Cl)O5)cc4)CC3)cc2)c1=O (some centres not stated) | inactive | 596 nM (active) | 422 nM (active) | 596 nM (active) | inactive | inactive | – | – | – | – | – | –
26 | Nc1nc2c(ncn2COCCO)c(=O)[nH]1 | inactive | 2540 nM (active) | 2270 nM (active) | 4520 nM (active) | inactive | inactive | – | – | – | – | – | –
27 | CC1=CCC(=C(C)C)CC1 | inactive | inactive | inactive | inactive | inactive | inactive | – | – | – | – | – | –
